# Tests used:
# Details in all cases: concentration: 10 µM; 24 h
# HCC1569 [1] = experiment: cell number relative to DMSO (% of DMSO); higher = more cells (less growth inhibition / toxicity)
# Outline: (§1)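 HCC1569 and TDF cells (800 per well, 384-well plates, RPMI with 10% FBS) were treated with compounds at 10 µM for 24 h at 37 °C, in triplicate. Cells were fixed in 3.7% formaldehyde and stained with a rabbit anti-H1.0 antibody, an AlexaFluor 647 secondary and DAPI; six fields per well were imaged at ×10. H1.0 nuclear intensity or cell number is expressed as percent of the plate DMSO control, taking the median of replicates. HCC1569 values were smoothed for positional effects.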
# TDF [2] = experiment: as above
# Outline: as §1
# TDF [3] = experiment: H1.0 immunofluorescence intensity relative to DMSO (% of DMSO); higher = stronger H1.0 induction, active = 120 or more
# Outline: as §1
# HCC1569 [4] = experiment: H1.0 immunofluorescence intensity relative to DMSO (% of DMSO); higher = stronger H1.0 induction, active = 140 or more
# Outline: as §1
# 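For H1.0 immunofluorescence intensity relative to DMSO in this document: TDF is a line of transformed human dermal fibroblasts of mesenchymal origin.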
# 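For cell number relative to DMSO in this document: TDF denotes transformed human dermal fibroblasts of mesenchymal origin.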
SMILES,cell number (HCC1569 [1]),cell number (TDF [2]),H1.0 immunofluorescence intensity (TDF [3]),H1.0 immunofluorescence intensity (HCC1569 [4])
COC(=O)c1ccc2c(c1)nc(NC(=O)c1ccccc1)n2CCCc1ccccc1,80.4,65.7,94.6 (inactive),88.3 (inactive)
Br.Oc1ccc(C2CNCc3sccc32)cc1O (stereo not given),100,96.3,94.4 (inactive),112 (inactive)
[Cl-].[Li+] [Lithium Chloride],101,109,92.2 (inactive),88 (inactive)
O=C1NC(=O)c2c1c1c3ccccc3[nH]c1n1cncc21 [Isogranulatimide],87.7,96.4,90 (inactive),134 (inactive)
CN1CCN(CCCN2c3ccccc3Sc3ccc(C(F)(F)F)cc32)CC1.Cl.Cl [Trifluoperazine dihydrochloride],87.3,108,107 (inactive),141 (active)
O=c1cc(-c2ccc(O)c(O)c2)oc2cc(O)c(C3OC(CO)C(O)C(O)C3O)c(O)c12 (stereo not given) [Homoorientin],101,96.2,100 (inactive),90.4 (inactive)
O=c1c(-c2ccc(O)cc2)coc2cc(OC3OC(CO)C(O)C(O)C3O)ccc12 (stereo not given) [Daidzin],95.7,108,94.8 (inactive),89.9 (inactive)
C=C1CCC2C(C)(CO)C(O)CCC2(C)C1CC=C1C(=O)OCC1O (stereo not given) [Andrographolide],83.1,68.6,109 (inactive),113 (inactive)
CC(C)CN(C)c1nc(N)c(C(=O)N=C(N)N)nc1Cl [5-(N-Methyl-N-isobutyl)amiloride],100,92.3,106 (inactive),101 (inactive)
O=C(O)C=Cc1ccc(Cn2ccnc2)cc1 [Ozagrel],100,101,93.8 (inactive),104 (inactive)

# Source: the supplement of paper PMC7156485
